Each structure is given as a SMILES string. Inconclusive results are not listed. A call without a number means that no potency is given here. Calls of active or inactive are those of the source. Calls follow the shape of the dose curve; as a rule, active = well fitted inhibition curve with a large enough effect; inconclusive = small, poorly fitted or top-dose-only effect; inactive = no such curve, though single readings can be large or run the other way.
Potency is read from the fitted curve at half-maximal effect.

This test deals with Tumor susceptibility gene 101 protein (Homo sapiens) (UniProt Q99816). In words: qHTS Assay for Iinhibitors of HIV-1 Budding by Blocking the Interaction of PTAP/TSG101: Hit Validation in TR assay. The conditions noted are these: Tsg101 binding domain + Texas Red-labeled PTAP peptide, fluorescence polarization, 20 min; series mostly up to 57.5 µM. A digest of the protocol: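 Fluorescence polarization: Tsg101 binding domain (10 uM final) with Texas Red-labelled PTAP peptide (50 nM final) in HEPES pH 7.5, 0.15 M NaCl, Tween 20, EDTA, TCEP; 20 min binding at room temperature after compound addition.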
Tumor susceptibility gene 101 protein (Homo sapiens), sequence (Q99816 whole entry, looked up, the tested form may be a part): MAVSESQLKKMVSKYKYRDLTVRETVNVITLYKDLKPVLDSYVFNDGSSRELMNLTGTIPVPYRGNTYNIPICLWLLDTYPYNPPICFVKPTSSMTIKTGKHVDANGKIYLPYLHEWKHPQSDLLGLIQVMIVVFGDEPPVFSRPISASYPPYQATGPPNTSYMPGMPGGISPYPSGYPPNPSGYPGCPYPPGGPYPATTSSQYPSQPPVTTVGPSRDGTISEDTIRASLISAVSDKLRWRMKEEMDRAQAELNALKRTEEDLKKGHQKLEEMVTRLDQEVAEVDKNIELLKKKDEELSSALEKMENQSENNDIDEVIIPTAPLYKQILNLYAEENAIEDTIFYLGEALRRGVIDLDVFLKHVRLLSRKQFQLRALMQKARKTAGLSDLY
A general note: qHTS replaces the single test concentration by a dilution series.
As to `COc1ccc(CCn2c(=N)c(S(=O)(=O)c3ccc(Cl)cc3)cc3c(=O)n4ccccc4nc32)cc1`, the Potency entry was “inactive”.

Consider `CCOC(=O)c1c(C)oc2c1c(CN1CCN(C(=O)OCC)CC1)c(O)c1ccccc12`, for which the Potency result was “inactive”.

Take `CC1=CC(=C(C#N)c2nc3ccccc3s2)C=C(C)N1CC1CCCO1` (stereo unspecified): the Potency entry is “inactive”. For `O=C(C1=NN(c2ccccc2)C2C(=O)N(c3ccccc3Cl)C(=O)C12)c1ccccc1` (stereo unspecified) the value was “inactive”; for `Cn1c(=O)cc2c3c(c(N4CCCCC4)ccc31)C(=O)c1ccccc1-2`, “inactive”. Under `Cc1nc(Cl)c2c(n1)NC1=C(O2)C(=O)CCC1` stands “inactive”.

On to `C=CCOc1ccc(C2OC34CCCCC3C(C#N)(C#N)C2(C#N)C(=N)O4)cc1` (stereo unspecified), for which the Potency entry is “inactive”. Consider `COc1ccc2c3c(cccc13)C(=O)CC2`, for which the Potency result was “inactive”. For `OC(CN1CCN(c2ccccn2)CC1)Cn1c2ccccc2c2ccccc21` (stereo unspecified), the Potency result was “inactive”.

Take `CCN(CC)c1nc2ccccc2nc1C(C#N)C(=O)NCCc1ccccc1` (stereo unspecified): the Potency entry was “inactive”. Under `COc1cccc2c1C(=O)c1c(O)c3c(c(O)c1C2=O)C[C@@](O)(C(C)=O)C[C@@H]3O[C@H]1C[C@H](N)[C@H](O)[C@H](C)O1` stands 20.6 µM (active); under `CCCCN(C)C1=CC2=CC(=C(C#N)C#N)CCC2CC1` (stereo unspecified), “inactive”; under `Cn1c(/C(C#N)=C/c2ccc(-c3ccc(S(N)(=O)=O)cc3)o2)nc2ccccc21`, “inactive”. Under `COc1ccc(N(C(=O)c2snc(C(N)=O)c2N)C(C(=O)NC2CCCC2)c2ccc3ncccc3c2)cc1` (stereo unspecified) stands “inactive”. Regarding `Cc1ccc(C2C3CN(C(C)C)CC=C3C(C#N)=C(N)C2(C#N)C#N)cc1` (stereo unspecified), the Potency result is “inactive”. Consider `O=C(O)c1ccccc1-c1ccc(/C=C/c2cc(C(F)(F)F)[nH]c(=O)n2)o1`, for which the Potency entry is “inactive”.

The values are drawn from PubChem BioAssay AID651599 (National Center for Advancing Translational Sciences (NCATS), 2012).
